Test results published in PubChem BioAssay (NCI).
About 79,000 compounds went through this panel and 15% of them were active in at least one assay; those are over-represented in the sample as a whole. No stated cut-off is given here; in the data, active means growth inhibition above about 70%; inactive means the rest.

Assays:
[1] = NCI Yeast Anticancer Drug Screen. Data for the rad50 strain (AID 155);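 further: 0% = growth of vehicle-only cultures of the same strain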; conditions: S. cerevisiae rad50 strain growth inhibition; at 50.0 µM; active compounds read high
Outline: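 Genetically altered yeast (DNA repair pathway); compound treatment; growth inhibition vs vehicle ctrl.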

[2] = NCI Yeast Anticancer Drug Screen. Data for the mec2-1 strain (AID 157); conditions: S. cerevisiae mec2-1 strain, at 50.0 µM, active compounds read high
Outline: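 Each compound was tested on mec2-1 yeast, a strain altered in DNA damage repair or cell cycle control. Growth inhibition is reported relative to vehicle.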

[3] = NCI Yeast Anticancer Drug Screen. Data for the sgs1 mgt1 strain (AID 161);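 further: 0% = growth of cultures given vehicle only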; conditions: S. cerevisiae sgs1 mgt1 strain, at 50.0 µM, active compounds read high
Outline: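 Genetically altered yeast, compound exposure, growth inhibition relative to vehicle.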

[4] = NCI Yeast Anticancer Drug Screen. Data for the cln2 rad14 strain (AID 165);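 further: 0% = growth equal to vehicle treated cultures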; conditions: S. cerevisiae cln2 rad14 strain, at 50.0 µM, active compounds read high
Outline: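 Test compounds were added to cln2 rad14 yeast cultures; inhibition of growth was then determined by comparison with vehicle treatment.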

[5] = NCI Yeast Anticancer Drug Screen. Data for the bub3 strain (AID 167); conditions: S. cerevisiae bub3 mutant strain, at 50.0 µM, active compounds read high
Outline: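 Yeast carrying a defined mutation is treated with each compound, and growth is compared with that of vehicle-exposed cells to give inhibition.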

[6] = NCI Yeast Anticancer Drug Screen. Data for the mlh1 rad18 strain (AID 175); conditions: S. cerevisiae mlh1 rad18 strain growth inhibition; at 50.0 µM; active compounds read high
Outline: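 Inhibition values reflect reduced growth of mutant yeast versus vehicle-treated controls following compound exposure; the mutations affect DNA damage repair.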

Measured: growth inhibition

Cc1ccc(/C(C#N)=C/c2cccc([N+](=O)[O-])c2)cc1
inactive: [1] -3.1% | [2] -30.2% | [3] -32% | [4] 24.4% | [5] -17.4% | [6] -4.15%

CC(=O)C(C)c1nc(=S)[nH]c(=S)[nH]1 (stereo unspecified)
inactive: [1] 11.4% | [2] 12.2% | [3] 22.4% | [4] 9.1% | [5] -1.35% | [6] 4.85%

CC(=O)OCC1OC(OCCCc2ccccc2)C(OC(C)=O)C(OC(C)=O)C1OC(C)=O (stereo unspecified)
inactive: [1] 21% | [2] 5.5% | [3] 6.45% | [4] -47.9% | [5] -65.9% | [6] 24.9%

O=c1[nH]c2ccc(Br)cc2cc1Br
inactive: [1] 21.9% | [2] -9% | [3] 0.3% | [4] 6.65% | [5] 2.45% | [6] 20.8%

Cc1cnc(Cl)[nH]1 (tested in a mixture with another compound)
inactive: [1] 2.7% | [2] 1.55% | [3] 2.15% | [4] -47.5% | [5] 14.8% | [6] -5.5%

C#CC(O)(CC)CCCC (stereo unspecified)
inactive: [1] -8.85% | [2] -13.4% | [3] 10.2% | [4] -18.5% | [5] -10.9% | [6] -4.25%

O=NNc1ccc(S(=O)(=O)c2ccccc2)cn1
inactive: [1] 49.1% | [2] 13.9% | [3] -27.9% | [4] 12.1% | [5] -26.6% | [6] 5.2%

COc1ccc(-c2c(-c3ccccc3)oc(/N=C/c3ccccc3)c2-c2ccccc2)cc1
inactive: [1] 8.35% | [2] -0.75% | [3] 4.9% | [4] -2.8% | [5] 2.25% | [6] 13.8%

CC1=C(C(=O)CC(=O)C(=O)Nc2cccc(C)c2C)Sc2ccccc2N1
inactive: [1] -24.6% | [2] -43.1% | [3] -12.8% | [4] -1.9% | [5] -13.8% | [6] -12.5%

Cc1cccc(CSc2nc(N)nc3ncn(C4CC(O)C(CO)O4)c23)n1 (stereo unspecified)
inactive: [1] -20.9% | [2] 3.5% | [3] 10.7% | [4] -48.2% | [5] 2.05% | [6] -19.6%

CCN(CC)CCCC(C)Nc1cc(C)c2nc(C)cc(C)c2c1C (stereo unspecified)
inactive: [1] -22.1% | [2] 9.45% | [3] 17% | [4] -13% | [5] 3.4% | [6] -18.6%

CC1(C)CCC2(C(=O)OC3OC(CO)C(O)C(O)C3O)CCC3(CO)C(=CCC4C5(C)CC(O)C(O)C(C)(C(=O)OC6OC(CO)C(O)C(O)C6O)C5CCC43C)C2C1 (stereo unspecified)
inactive: [1] 2.3% | [2] 4.45% | [3] 17.6% | [4] 23.2% | [5] 19.3% | [6] -92.2%

c1ccc(CCNCc2ccc(CNCCc3ccccc3)cc2)cc1
inactive: [1] -5.75% | [2] -23.9% | [3] -12.2% | [4] 5.05% | [5] -0.25% | [6] 3.45%

COc1ccc2cc(OC)ccc2c1
inactive: [1] 4.95% | [2] -14.6% | [3] -1.15% | [4] 22% | [5] 1.5% | [6] 14%

CCOC(=O)C(CCSC)(CCN(C)Cc1ccccc1)C(=O)OCC
inactive: [1] -23.1% | [2] -3.05% | [3] -6.9% | [4] -0.9% | [5] 8.85% | [6] -3.3%

NCCSCc1ccccc1Cl
inactive: [1] -10.3% | [2] -27.2% | [3] -50.9% | [4] -33.5% | [5] -23.6% | [6] -0.4%

CCOC(=O)C1SC(=Nc2ccc(OC)c(OC)c2)N=C1C (stereo unspecified)
inactive: [1] 17.9% | [2] 4.2% | [3] 50.3% | [4] 4.95% | [5] 29.9% | [6] 1.4%

Cc1cc(Br)cc(C)c1NC(=O)C(=O)C1C(=O)C(CC2C(=O)c3ccccc3C2=O)C(=O)CC1(C)C (stereo unspecified)
inactive: [1] 36.1% | [2] 22.9% | [3] 0.75% | [4] -5.7% | [5] 4.35% | [6] 16.4%

CC(O)CN1c2ccccc2Sc2ccccc21 (stereo unspecified)
inactive: [1] -17.4% | [2] -13.7% | [3] -13.2% | [4] -18.2% | [5] -13.8% | [6] 7.55%

Cc1cn(CCCCCCCCCCCCOc2c3occc3cc3ccc(=O)oc23)c(=O)[nH]c1=O
inactive: [1] 20.1% | [2] 4.6% | [3] -3.5% | [4] 23.2% | [5] -2.35% | [6] 19.6%

Cn1nc(-c2ccccc2)c(-c2cc(-c3ccccc3)n[nH]2)c(N)c1=O
inactive: [1] 18.9% | [2] 12.4% | [3] 20.8% | [4] 7.9% | [5] 19.7% | [6] 22.9%

CCCCCCCCCCC#N
inactive: [1] 15.2% | [2] -8.4% | [3] -5.6% | [4] 14.6% | [5] 9.15% | [6] -17.6%

O=C(O)CCCCCCCCCCS(=O)(=O)CCO
inactive: [1] 5.2% | [2] 6.25% | [3] 13.4% | [4] 20.2% | [5] 19.9% | [6] -10%

CS(=O)CCN=Cc1ccc(N=Nc2ccc(O)cc2)cc1 (stereo unspecified)
inactive: [1] 5.8% | [2] 1.65% | [3] -0.85% | [4] -33.4% | [5] 13.5% | [6] 2.65%

O=[N+]([O-])c1cc(Cl)ccc1Nc1ccccc1
inactive: [1] 51.3% | [2] 32.5% | [3] 57.1% | [4] 4.65% | [5] 24.8% | [6] 53.5%

CCCCCCCCCCCCOC(=O)CSC#N
inactive: [1] -5.65% | [2] -38% | [3] -31.9% | [4] -67.5% | [5] -39.6% | [6] -14.1%

COC(=O)[C@]1(C)CCC[C@]2(C)c3cc(Br)c(C(C)C)cc3CC[C@H]12
inactive: [1] -18.6% | [2] -9.25% | [3] -6.3% | [4] -44.5% | [5] -4.55% | [6] -1.8%

O=c1c(-c2c(-c3ccccc3)oc3ccc(Cl)cc3c2=O)c(-c2ccccc2)oc2ccc(Cl)cc12
inactive: [1] 18.9% | [2] 3.9% | [3] 5.3% | [4] 7.25% | [5] 17.3% | [6] 3.75%

CC1(c2cccc3c2C2(O)C=CC4(CCC32)OCCO4)OCCO1 (stereo unspecified)
inactive: [1] -59.4% | [2] -41.2% | [3] -55.8% | [4] -27.6% | [5] -61.1% | [6] -26%

NCc1ccc(C(=O)O)cc1
inactive: [1] -30.2% | [2] -8.9% | [3] -28% | [4] -68.7% | [5] -13% | [6] -14.6%

NC(=O)/C=C/c1ccc([N+](=O)[O-])cc1
inactive: [1] 33% | [2] -6.85% | [3] -9% | [4] -74% | [5] 4.6% | [6] -3.4%

CC(=O)N(C(C)=O)c1ccccc1/C=C1\CCOC1=O
inactive: [1] -16.4% | [2] -18.9% | [3] -2.25% | [4] -5.05% | [5] 11.6% | [6] -17.6%

CC(C)CC(C)OB(OC(C)CC(C)C)OC(C)CC(C)C (stereo unspecified)
inactive: [1] -11.2% | [2] -24.1% | [3] -4.3% | [4] -16.9% | [5] 0.7% | [6] -14.6%

COC(=O)[C@]1(C)OP(OC)(OC)(OC)O[C@]1(C)C(=O)OC
inactive: [1] -3.4% | [2] -10.2% | [3] 3.25% | [4] -40.5% | [5] -2.15% | [6] -1.6%

COc1cc(OC)c(NC(N)=O)cc1Cl
inactive: [1] 2.3% | [2] -35% | [3] 3.55% | [4] 9.75% | [5] 5.75% | [6] -15.8%

Cn1c(=O)oc2cc(C(O)CN3CCN(Cc4ccccn4)CC3)c(Cl)cc21 (stereo unspecified)
inactive: [1] -19.6% | [2] 3.9% | [3] -4.5% | [4] 2.45% | [5] 6.25% | [6] 11.4%

O=C1CC2(CCN(Cc3ccccc3)CC2)C(=O)N1N1CCCCC1
inactive: [1] 50.9% | [2] 33.3% | [3] 57.8% | [4] 41.9% | [5] 43.8% | [6] 50.4%

NC(=O)NC(=O)/C=C/C(=O)O
inactive: [1] 3.75% | [2] -12.9% | [3] -4.15% | [4] -12.4% | [5] 9.7% | [6] -3.2%

CCC(=O)CCc1ccc2ccccc2c1
inactive: [1] 22.2% | [2] 15.7% | [3] 10.9% | [4] -16.9% | [5] 23.5% | [6] 24.2%

O=C(C[n+]1csc2ccccc21)c1ccc(I)cc1
inactive: [1] -15.3% | [2] -0.65% | [3] -9.15% | [4] -12.8% | [5] -4.8% | [6] 20.4%

COC1CC(N=[N+]=[N-])C(OS(C)(=O)=O)C(C)O1 (stereo unspecified)
inactive: [1] -2.35% | [2] 22.1% | [3] 1.7% | [4] 3.7% | [5] -9% | [6] 14.8%
